Screening data (PubChem)
Only some compounds are listed: those with a hit (about 9.2% of all), similar ones and a draw of the others.
HPGD inh = qHTS Assay for Inhibitors of HPGD (15-Hydroxyprostaglandin Dehydrogenase) | 15-hydroxyprostaglandin dehydrogenase [NAD(+)] (Homo sapiens), P15428 | purified HPGD, NADH fluorescence kinetic, PGE2 substrate | Potency, µM, for the others: top-dose activity change, negative = inhibition, most hits filed as inhibitors | 150,000 compounds, 4.3% hits | AID 894, 2007; note: % is set by controls: 0 for no effect and ±100 for the full control effect
Target sequence (P15428 whole entry, looked up): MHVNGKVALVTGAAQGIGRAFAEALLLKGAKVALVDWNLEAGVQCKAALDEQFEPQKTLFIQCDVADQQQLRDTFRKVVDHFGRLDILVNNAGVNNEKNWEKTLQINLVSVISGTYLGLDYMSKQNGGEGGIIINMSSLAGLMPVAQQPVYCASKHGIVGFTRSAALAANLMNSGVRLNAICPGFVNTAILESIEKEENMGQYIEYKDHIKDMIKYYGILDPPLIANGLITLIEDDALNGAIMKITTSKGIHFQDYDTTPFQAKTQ
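20 nM HPGD preincubated 15 min at room temperature with compound in 50 mM Tris-HCl pH 8, 0.01% Tween 20. Started with 1 mM NAD+ and 30 uM prostaglandin E2; NADH fluorescence (360/450 nm) read 5 times over 30-s intervals, last minus first.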
HTT ATP protect = qHTS Multiplex Assay to Identify Dual Action Probes in a Cell Model of Huntington: Cytoprotection (ATP); PC12 HTT-Q103 induced, cytoprotection, ATP luminescence, 40 h; 230,000 compounds, 0.14% hits; Potency, µM (top dose mostly 56.4 µM), without a hit: cytoprotection (ATP increase), most hits filed as activators; active = well fitted curve in the direction sought with a large enough effect; inconclusive = small, poorly fitted or top-dose-only effect, or another doubt; inactive = no such curve, though single readings can be large; an effect the other way counts as inactive or inconclusive; note: % of control where 0% means no effect; nearly all actives have a fitted effect of over 45% in size
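Rat PC12, Q103 Htt exon1-GFP fusion, ecdysone promoter; tebufenozide inducer 100 nM final; compound titration; qHTS, 1500 cells/well; ATPlite luminescent read.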
ALDH1A1 inh = qHTS Assay for Inhibitors of Aldehyde Dehydrogenase 1 (ALDH1A1) | Aldehyde dehydrogenase 1A1 (Homo sapiens), P00352 | Purified ALDH1A1, NADH fluorescence, propionaldehyde substrate | Potency, µM (titrated, usually from 75.3 µM), for the others: at the top dose activity, negative = inhibition, actives largely listed as inhibitors | 220,000 compounds, 7.3% hits | AID 1030, 2008;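 note: plate controls were no enzyme wells and a reference inhibitor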
Target sequence (P00352 whole entry, looked up): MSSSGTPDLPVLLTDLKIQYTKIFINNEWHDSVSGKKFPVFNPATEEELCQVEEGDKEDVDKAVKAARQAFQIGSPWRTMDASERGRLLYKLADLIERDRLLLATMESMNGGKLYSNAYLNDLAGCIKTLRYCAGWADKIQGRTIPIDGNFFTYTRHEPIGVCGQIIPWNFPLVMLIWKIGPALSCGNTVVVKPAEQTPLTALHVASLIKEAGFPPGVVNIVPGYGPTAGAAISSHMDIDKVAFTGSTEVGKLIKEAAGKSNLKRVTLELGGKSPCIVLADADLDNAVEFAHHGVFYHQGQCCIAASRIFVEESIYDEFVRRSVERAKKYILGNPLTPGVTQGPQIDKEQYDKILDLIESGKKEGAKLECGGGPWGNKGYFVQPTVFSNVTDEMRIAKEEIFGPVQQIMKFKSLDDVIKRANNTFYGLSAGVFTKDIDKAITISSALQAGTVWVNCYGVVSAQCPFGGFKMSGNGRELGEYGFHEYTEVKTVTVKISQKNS
HttQ103 aggreg = qHTS Multiplex Assay to Identify Dual Action Probes in a Cell Model of Huntington: Aggregate Formation (GFP); AID 1688, 2009; PC12 HttQ103-GFP aggregates, Acumen cytometry, 40 h; Potency, µM (top dose mostly 46.1 µM), for the others: top-dose activity change, negative = inhibition, usual class: inhibitors; 220,000 compounds, 1.1% hits; active = well fitted curve in the direction sought with a large enough effect; inconclusive = small, poorly fitted or top-dose-only effect, or another doubt; inactive = no such curve, though single readings can be large; an effect the other way counts as inactive or inconclusive; note: % is set by controls: 0 for no effect and ±100 for the full control effect; nearly all actives have a fitted effect of over 60% in size
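Inducible Q103 Huntingtin exon 1–GFP PC12 line, 1500 cells/well in phenol red free DMEM with 5% equine and 5% calf serum. Tebufenozide 100 nM induced expression; compounds titrated; aggregates quantified by cytometry.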
JMJD2E inh = qHTS Assay for Inhibitors of Human Jumonji Domain Containing 2E (JMJD2E); Lysine-specific demethylase 4E (Homo sapiens), B2RXH2; JMJD2E catalytic domain, FDH-coupled NADH fluorescence (FDH is formaldehyde dehydrogenase); Potency, µM (series often up to 57.1 µM), inactives show at the top dose activity change, negative = inhibition, most hits filed as inhibitors; 230,000 compounds, 1.6% hits;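 note: 0% = wells with enzyme and -100% = buffer wells without enzyme; nearly all actives have a fitted effect of over 50% in size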
Lamin A splicing = qHTS Assay for Modulators of Lamin A Splicing; HeLa LMNA splicing GFP/RFP minigene ratio, 48 h; Potency, µM (doses to about 46.1 µM), inactives show at the highest dose ratio change, negative = inhibition, usual class: inhibitors; 200,000 compounds, 0.01% hits; active = well fitted inhibition curve with a large enough effect in the signal ratio, with a control signal flat, not every such curve was filed as active; inconclusive = small, poorly fitted or top-dose-only effect, or effect the other way, or a change in a side signal; the % refers to the signal ratio; note: % is set by controls: 0 for no effect and ±100 for the full control effect
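S3 HeLa stable clones carrying a lamin A-EGFP splicing minigene plus DsRed2 were seeded at 600 cells/well in Opti-MEM with 2% FBS, pin-dosed and incubated 48 h at 37°C. Acumen cytometry (488 nm) gave the GFP/RFP total-intensity ratio.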
An asterisk follows results filed as active; ! = not active in a repeat; [ ] = dose if it differs, or a comment. Unless noted, calls come from the whole dose curve; as a rule, active = well fitted inhibition curve with a large enough effect (not every such curve was filed as active); inconclusive = small, poorly fitted or top-dose-only effect, or another doubt; inactive = no such curve, though single readings can be large or run the other way. Potency is the fitted concentration of half-maximal effect.

How did O=C(CCC(=O)Nc1ccc(F)cc1)N/N=C/c1cc([N+](=O)[O-])ccc1O do in these assays?
HTT ATP protect: -4.2%[10 µM]; ALDH1A1 inh: -3.5%; HttQ103 aggreg: inconclusive; JMJD2E inh: 7.08µM*

Results for COc1ccc(CNC(=O)C2CCC(CNS(=O)(=O)c3cccc4nsnc34)CC2)cc1 (centres undefined) ?
HPGD inh: -3.0%; HTT ATP protect: -32.2%; ALDH1A1 inh: inconclusive; HttQ103 aggreg: 0.0%; JMJD2E inh: -4.0%; Lamin A splicing: 3.3%

Results for COc1cc(CNCCCSc2nnnn2C)cc(Br)c1OC ?
Lamin A splicing: 14.6%[46 µM]

Results for CCSc1nnc(NC(=O)c2cccc(OCc3c(C)noc3C)c2)s1 ?
HPGD inh: 25.1µM*; HTT ATP protect: -19.1%[10 µM]; ALDH1A1 inh: inconclusive; HttQ103 aggreg: -17.1%; JMJD2E inh: inconclusive; Lamin A splicing: inconclusive

Results for Cc1noc(C)c1COc1cccc(C(=O)NCc2ccccc2Cl)c1 ?
HPGD inh: 15.8µM*; HTT ATP protect: -5.3%[10 µM]; ALDH1A1 inh: -25.6%; HttQ103 aggreg: -4.7%; JMJD2E inh: 1.8%; Lamin A splicing: inconclusive

Results for COC(=O)[C@@]1(Cc2ccc(F)cc2)[C@H]2c3cc(C(=O)N4CCCC4)n(CCc4c[nH]c5ccccc45)c3C[C@H]2CN1C(=O)c1ccccc1 ?
HPGD inh: -10.2%; HTT ATP protect: -51.1%; ALDH1A1 inh: 1.6%; JMJD2E inh: -7.7%

How did CCOC(=O)/C(C#N)=C\c1ccc(OC)c(OC)c1 do in these assays?
HTT ATP protect: 4.3%; ALDH1A1 inh: inconclusive; HttQ103 aggreg: inconclusive; JMJD2E inh: -9.4%; Lamin A splicing: 5.9%[46 µM]

How did NC(=O)Nc1ccc(Nc2ccccc2)cc1 do in these assays?
HTT ATP protect: 8.5%[10 µM]; HttQ103 aggreg: -6.6%[9.22 µM]; JMJD2E inh: -7.2%

Results for COc1ccc(-n2c(=O)/c(=C\c3cccs3)s/c2=C(/C#N)C(=O)N2CCN(C)CC2)cc1 ?
HTT ATP protect: -13.2%; ALDH1A1 inh: 7.08µM*; HttQ103 aggreg: -4.6%; JMJD2E inh: 7.1%

Results for N#CC(C#N)=C1c2cc(S(N)(=O)=O)ccc2-c2ccc(S(N)(=O)=O)cc21 ?
HTT ATP protect: 12.7%[10 µM]; ALDH1A1 inh: 7.94µM*; HttQ103 aggreg: -8.4%[9.22 µM]; JMJD2E inh: -1.1%; Lamin A splicing: -3.5%[46 µM]

What do the screens show for `O=C1C(SCCO)=C(SCCO)C(=O)c2ccccc21`?
HPGD inh: 2.82µM*!; HTT ATP protect: -101.9%; ALDH1A1 inh: 17.8µM*; JMJD2E inh: inconclusive; Lamin A splicing: inconclusive

Results for Nc1ccc(Cl)cc1[N+](=O)[O-] ?
HPGD inh: -3.8%; HTT ATP protect: 11.2%; ALDH1A1 inh: -11.7%

Results for OC[C@@H]1O[C@@H](n2cnc3c(N[C@H]4CCC[C@@H]4O)ncnc32)[C@H](O)[C@H]1O ?
HPGD inh: -0.7%; HTT ATP protect: -18.0%; ALDH1A1 inh: 5.5%; JMJD2E inh: 3.1%

How did Cc1c(O)ccc(-c2[nH]ncc2-c2nc3ccccc3s2)c1O do in these assays?
HPGD inh: inconclusive; HTT ATP protect: 12.6%; ALDH1A1 inh: inconclusive; HttQ103 aggreg: -24.7%; JMJD2E inh: -15.2%; Lamin A splicing: inconclusive

How did Cc1ccc(OCC(=O)c2cc(C)c(C)cc2C)c([N+](=O)[O-])n1 do in these assays?
HPGD inh: -20.0%; HTT ATP protect: -34.4%; ALDH1A1 inh: 3.55µM*; HttQ103 aggreg: inconclusive; JMJD2E inh: -28.1%; Lamin A splicing: 5.0%

What do the screens show for `CC(C)C(NC(=O)CN(c1cccc(F)c1)S(C)(=O)=O)C(C)C`?
HPGD inh: -1.8%; HTT ATP protect: 4.5%[1.9 µM]; ALDH1A1 inh: 35.5µM*; HttQ103 aggreg: 8.4%; JMJD2E inh: -1.7%; Lamin A splicing: -2.2%

What do the screens show for `COC(=O)[C@@]1(Cc2ccc(OC)cc2)[C@H]2c3cc(C(=O)N(C)C)n(Cc4ccsc4Br)c3C[C@H]2CN1C(=O)c1ccccc1`?
HPGD inh: -3.1%; HTT ATP protect: -48.2%; ALDH1A1 inh: -3.1%; JMJD2E inh: -2.5%

What do the screens show for `CN(C)C(=O)CSc1nnc2sc3ccccc3n12`?
HPGD inh: -10.9%; HTT ATP protect: 1.7%; ALDH1A1 inh: -6.5%; HttQ103 aggreg: -14.1%; JMJD2E inh: 1.0%; Lamin A splicing: -0.4%

Results for CCOc1ccc(N2C(=O)CC(NCCc3c[nH]c4ccccc34)C2=O)cc1 (centres undefined) ?
HTT ATP protect: -41.1%; ALDH1A1 inh: 11.2µM*; HttQ103 aggreg: 11.2%; JMJD2E inh: -2.7%

How did CCCNC(=O)c1ccc2c(c1)nc(C)n2-c1cccc(C)c1 do in these assays?
Lamin A splicing: -18.6%[46 µM]

Results for O=C1CC(c2ccco2)Cc2nc(N3CCc4ccccc4C3)ncc21 (centres undefined) ?
HPGD inh: inconclusive; HTT ATP protect: 13.7%; ALDH1A1 inh: 12.6µM*; HttQ103 aggreg: 30.6%; JMJD2E inh: -6.0%; Lamin A splicing: inconclusive

Results for O=C(NCCc1ccccn1)c1cccc(S(=O)(=O)N2CCc3ccccc32)c1 ?
HTT ATP protect: -37.4%; ALDH1A1 inh: 20µM*; HttQ103 aggreg: -20.4%; JMJD2E inh: -5.7%

What do the screens show for `O=S(=O)(NCCc1ccccc1)c1cccc2cccnc12`?
HTT ATP protect: -15.2%; ALDH1A1 inh: 3.5%; HttQ103 aggreg: -5.4%; JMJD2E inh: 11.4%; Lamin A splicing: 14.6%[46 µM]

What do the screens show for `CC[C@@]12CCCN3CCc4c(n(c5ccccc45)C(=O)C1)[C@H]32`?
HPGD inh: -3.7%; HTT ATP protect: -9.2%[10 µM]; ALDH1A1 inh: 5.3%[13.5 µM]; HttQ103 aggreg: -3.0%[20.6 µM]; JMJD2E inh: 0.9%[25.5 µM]; Lamin A splicing: inconclusive

Results for O=C(COc1ccccc1Cl)OCc1cc(=O)n2nc(-c3cccs3)sc2n1 ?
Lamin A splicing: -20.1%[46 µM]

How did O=C(c1ccccc1)N1CCC(c2nc3c(nnn3Cc3ccccc3Cl)c(=O)[nH]2)CC1 do in these assays?
HPGD inh: 11.2µM*; HTT ATP protect: -17.1%; ALDH1A1 inh: inconclusive; HttQ103 aggreg: inconclusive; JMJD2E inh: -2.9%; Lamin A splicing: 6.0%
